Experimental data as given in PubChem BioAssay AID485273 (Sanford-Burnham Center for Chemical Genomics, 2010).
Out of some 330,000 compounds screened, about 1,500 (0.45%) were called active. No stated cut-off is given here; in the data, active means inhibition above about 45% (passing the limit was not always enough); inconclusive means no clear call, values can overlap the other calls. For the sample, actives were picked, then their nearest neighbours and some compounds at random.

These compounds were tested against Ubiquitin-conjugating enzyme E2 N (Homo sapiens) (UniProt P61088) (assay: UBC13 polyubiquitin chain formation inhibitors, primary screen, biochemical, TR-FRET, uHTS (AID 485273)). Settings: at 20 µM, active compounds read high.
Ubiquitin-conjugating enzyme E2 N (Homo sapiens), sequence (P61088 whole entry, looked up): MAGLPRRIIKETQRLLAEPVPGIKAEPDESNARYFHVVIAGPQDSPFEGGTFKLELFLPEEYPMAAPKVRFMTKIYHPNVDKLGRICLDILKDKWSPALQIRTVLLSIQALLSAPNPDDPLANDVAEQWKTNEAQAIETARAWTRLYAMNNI

inhibition, inactive:
CCc1ccc2nc(N(CCCN(C)C)C(=O)c3ccc4c(c3)OCCO4)sc2c1 21.3%
COCCNC(=O)C(c1ccc(C)o1)N(Cc1cccs1)C(=O)c1snc(C(N)=O)c1N (configuration not stated) 4.7%
CC(=O)c1cccc(NC(=O)C2CCCN2S(=O)(=O)c2cccc3nsnc23)c1 (configuration not stated) -4.7%
COC(=O)c1ccc(CNC(=O)c2ccc3oc(C(C)C)nc3c2)cc1 -8.3%
S=C(c1ccc(-c2ccccc2)o1)N1CCCCC1 -13.9%
FC(F)(F)c1ccnc(Oc2ccc(C3=NCCS3)cc2)c1 7.6%
Cc1ccccc1C(=O)O -9%
CCc1c(C)nc(SCC(=O)NC2CCCC2)[nH]c1=O -1.8%
CC(CC(=O)N1CCN(c2ccccc2)CC1)c1ccccc1 (configuration not stated) 9.2%
C=CCn1c(Oc2ccc(C(=O)OC)cc2)nc2c1c(=O)n(C)c(=O)n2C -13%
CNc1nc(Nc2ccc(C)c(Cl)c2)nc(N)c1[N+](=O)[O-] 9.3%
C/C(=N\NC(=O)OC(C)(C)C)c1ccc[nH]1 0.6%
Cn1c(=O)c2c(-c3cccc(Br)c3)c(C#N)c(N)nc2n(C)c1=O -5.6%
CCCc1cc(=S)n2c([nH]c3ccccc32)c1C#N -11.8%
Cc1cccc(Cn2cnc3c(N)c(C)c(C)cc32)c1 3.8%
C#CCOCCOCCOCCNc1nc(N2CCN(C(=O)[C@H](CCC(=O)O)n3cc(C(N)CO)nn3)CC2)nc(N2CCN(C(=O)[C@H](CCCCN)n3cc(C(N)CC(C)C)nn3)CC2)n1 (some centres not stated) -3.6%
CC(=O)N1CCC(N(C(=O)Nc2ccc(Cl)cc2)C(C)C)CC1 -2.5%
COc1ccccc1C(=O)Nc1ccc(Nc2ccccc2)cc1 7.8%
O=C(Nc1ccccc1N1CCOCC1)c1ccc(OCc2cscn2)cc1 0.6%
O=C(Nn1cnnc1)c1cc(Cl)ccc1Cl -7.5%
CCC1(CC)Cc2ccccc2-c2nc(CCl)[nH]c(=O)c21 9%
COCc1cc(=O)[nH]c2cc(NC(=O)C(F)(F)F)c(C)cc12 8.5%

inhibition, active:
C#CCOCCOCCOCCNc1nc(N2CCN(C(=O)CCCCCCCCCCNC(=O)Cn3cc(CCCCCN)nn3)CC2)nc(N2CCN(C(=O)CCCCCCCCCCNC(=O)[C@H](CO)n3cc(CCCSC)nn3)CC2)n1 128%
Cc1ccc(C(C(=O)NCC2CCCO2)N(C(=O)c2snc(C(N)=O)c2N)c2ccc(C(C)C)cc2)o1 (configuration not stated) 45.7%
CCOC(=O)N1CCN(C(=O)Cc2ccc(-n3c(=S)[nH]c4ccccc4c3=O)cc2)CC1 46.3%
Cc1ncc(CO)c(/C=N/NC(=O)c2cccc(S(=O)(=O)N3CCCC3)c2)c1O 52.7%
NC(N)=Nc1nc(-c2ccccc2)c2cc(Cl)ccc2n1 51.4%
